# Out of some 52,000 compounds screened, about 4,300 (8.3%) were called active. Cut-off read from the data, not from the text of the source: active = survival mostly below about 52% (no sharp cut-off); inactive = mostly above about 56%. Shown is part of a subset that was picked to be rich in actives.
# Test system: DeltatarO mutant
# Assay: S. aureus survival, RN4220 and DeltatarO strains – OD600, teichoic acid synthesis inhibitors, primary screen (AID 463173)
# Details: S. aureus RN4220 wild type/DeltatarO growth, OD600, 18 h, stronger effect = lower value, screened at 18.75 µg/mL (by protocol)
row,Compound,survival
1,COc1ccc(Nc2oc(-c3ccc(COc4ccccc4)o3)nc2C#N)cc1,100% (inactive)
2,CCOC(=O)c1ccc(NC(=O)C2CCN(S(=O)(=O)Cc3ccccc3)CC2)cc1,66% (inactive)
3,COc1ccc(Cl)cc1NC(=O)c1cc(S(=O)(=O)N(C)Cc2ccccc2)ccc1F,74% (inactive)
4,O=S(=O)(c1ccc(-c2cnc(C3CC3)o2)cc1)N1CCN(c2cccc(Cl)c2)CC1,75% (inactive)
5,CCOc1ccccc1CNC(=O)c1cccc(NC(=O)c2nsc3ccccc23)c1,88% (inactive)
6,COCCNC(=O)c1sc2ncccc2c1-n1c(C)ccc1C,98% (inactive)
7,Cc1cccc(N(CC(O)Cn2c3ccccc3c3ccccc32)S(=O)(=O)c2ccc(F)cc2)c1 (stereo not drawn),58% (inactive)
8,O=C(NCc1ccc(F)cc1)C1CCCCN1S(=O)(=O)c1ccc(F)cc1 (stereo not drawn),32% (active)
9,CCOc1ccc(C(c2c(O)cc(C)n(Cc3ccco3)c2=O)N2CCN(c3ccccc3)CC2)cc1 (stereo not drawn),75% (inactive)
10,Cc1ccccc1C1C(C#N)=C(N)NC(S)=C1C#N (stereo not drawn),93% (inactive)
11,Cn1c(=O)c2c([nH]c(=O)n2Cc2ccc(Cl)cc2Cl)n(C)c1=O,42% (active)
12,Cc1ccc(-c2noc(C3CC(=O)N(c4ccc5c(c4)OCCO5)C3)n2)cc1 (stereo not drawn),46% (active)
13,Cc1ccc(OCC(=O)Nc2nnc(S(=O)(=O)N3c4ccccc4CC3C)s2)cc1 (stereo not drawn),34% (active)
14,COCCn1c(SCC(=O)c2ccc(C)cc2)nc2cc(C(=O)NC3CCCC3)ccc2c1=O,89% (inactive)
15,COc1ccccc1OC(C)C(=O)Nc1cccc(-c2nc3ccccc3o2)c1 (stereo not drawn),18% (active)
16,O=C(Cn1c(=O)oc2cc(S(=O)(=O)NCc3ccccc3)ccc21)Nc1cccc(F)c1,78% (inactive)
17,COc1cccc(Nc2sc(C(=O)c3ccc(F)cc3)c(N)c2C(=O)NCc2ccc(C)cc2)c1,91% (inactive)
18,Cc1ccc(OCCn2cc(C(=O)c3ccco3)c3ccccc32)cc1C,27% (active)
19,CCOC(=O)c1c(Nc2ccc(O)cc2)nnc(-c2ccccc2)c1-c1ccccc1,95% (inactive)
20,CCCNC(=O)CCSc1nc(-c2ccc3c(c2)OCO3)cc(C(F)(F)F)n1,68% (inactive)
21,CC(Oc1ccc(F)cc1)C(=O)Nc1nc(-c2ccc(F)cc2)ns1 (stereo not drawn),-2% (active)
22,CCOC(=O)c1cc(OC(=O)c2ccc(C)cc2)n(-c2ccccc2)n1,137% (inactive)

row,Compound,survival
1,Cc1cccc(C(=O)Nc2nnc(S(=O)(=O)N(C)Cc3ccc(Cl)cc3)s2)c1,95% (inactive)
2,CCOC(=O)c1nnn(C(CC)C(=O)Nc2ccc(F)cc2)c1C(=O)OCC (stereo not drawn),119% (inactive)
3,Cc1ccc(NC(=O)CCS(=O)(=O)c2ccc3c(c2)oc(=O)n3C)c(Br)c1,80% (inactive)
4,O=S(=O)(NCCc1ccc(Cl)cc1)c1ccc(N2CCCCS2(=O)=O)cc1,93% (inactive)
5,O=C(C1CCN(S(=O)(=O)c2ccc(Br)s2)CC1)N1CCN(c2cccc(Cl)c2)CC1,76% (inactive)
6,COC(=O)c1cnc(N2CCN(c3ccc(OC)cc3)CC2)c2ccccc12,62% (inactive)
7,COCCCN1C(=O)c2[nH]nc(-c3cc(C)ccc3O)c2C1c1ccc(F)cc1 (stereo not drawn),66% (inactive)
8,CCC(C)[C@@H](C(=O)Nc1ccc(C)cc1)N1Cc2ccccc2C1=O (stereo partly drawn),74% (inactive)
9,COc1cccc(N2CC(NC(=O)C3CCCC3)CC2=O)c1 (stereo not drawn),46% (active)
10,CC1CN(c2ccc(Cl)cc2)c2nc3c(c(=O)n(CC(=O)O)c(=O)n3C)n2C1 (stereo not drawn),84% (inactive)
11,CC(C)(C)c1ccc(C(=O)N(Cc2ccc(F)cc2)Cc2ccco2)cc1,55% (inactive)
12,Cc1ccc(-n2ncc(C(=O)Nc3ccc4c(c3)OCO4)c2C2CCN(C(=O)OC(C)(C)C)CC2)cc1,79% (inactive)
13,Cc1nc2ccn(Cc3cccs3)c(=O)c2cc1C(=O)NCc1ccccc1,78% (inactive)
14,COc1ccc(-n2nc3c(N4CCCC(C(=O)NCc5ccccc5C)C4)nnc(C)c3c2C)cc1 (stereo not drawn),90% (inactive)
15,Cc1ccc(NC(=O)Cn2nnc(C(=O)NCCc3ccccc3)c2N)cc1,87% (inactive)
16,O=C(CCCn1c(=O)c2cccn2c2cccnc21)NCCc1ccc(Cl)cc1,63% (inactive)
17,CN1/C(=C\C(=O)Nc2cccnc2)c2ccccc2CC1(C)C,65% (inactive)
18,CC1=C(C(=O)Nc2ccccc2)C(c2ccc(C(=O)O)cc2)n2nc(SCC(=O)c3ccc(C)cc3)nc2N1 (stereo not drawn),82% (inactive)
19,CCCOC(=O)c1ccc(Nc2nc3ccccc3nc2-n2nc(C)cc2C)cc1,24% (active)
20,O=C(CSc1nc(=O)[nH]c2c1CCC2)NCc1ccc(Cl)cc1,67% (inactive)
21,CCOc1ccc(-c2nc(CSCC(=O)NCc3ccc(Cl)cc3)c(C)o2)cc1,95% (inactive)
22,COc1ccc(N2CCN(Cc3nc4c(c(=O)[nH]c(=O)n4C)n3Cc3ccccc3F)CC2)cc1,119% (inactive)

row,Compound,survival
1,COc1ccccc1NC(=O)C1CCCN(c2nnc(C)c3c(C)n(-c4ccccc4)nc23)C1 (stereo not drawn),84% (inactive)
2,CCc1ccccc1NC(=O)Cn1c(=O)n(CCc2ccccc2)c(=O)c2ccccc21,89% (inactive)
3,COc1cc(NS(=O)(=O)c2ccc3[nH]c4c(c3c2)CCCCCC4)cc(OC)c1,64% (inactive)
4,COc1ccccc1CNS(=O)(=O)c1ccc(-c2cc(C(F)(F)F)on2)s1,102% (inactive)
5,CCOC(=O)CSc1nnc(-c2ccc(OC)cc2)o1,66% (inactive)
6,O=C(Nc1nc2n(n1)C(c1ccc(F)cc1)C=C(c1ccc(Cl)cc1)N2)c1ccco1 (stereo not drawn),16% (active)
7,CCOc1ccc(C(C)C)cc1S(=O)(=O)Nc1cccc(-c2ccc(N3CCOCC3)nn2)c1,87% (inactive)
8,CC(C)(C)NC(=O)c1c(N)no[n+]1[O-],92% (inactive)
9,CC(=O)Nc1ccc(NC(=O)c2cc(-c3ccc4c(c3)OCCO4)on2)cc1,118% (inactive)
10,Cc1ccccc1Cn1c(C(=O)O)c(CNCc2cccc(F)c2)c2ccccc21,52% (active)
11,Cc1ccc(Cn2nnc3c(=O)[nH]c(C4CCN(C(=O)Cc5ccccc5F)CC4)nc32)cc1,69% (inactive)
12,Cc1ccc(NC(=O)c2nc(S(C)(=O)=O)ncc2N(Cc2ccc(C(C)(C)C)cc2)Cc2ccco2)cc1C,52% (inactive)
13,COc1ccccc1NC(=O)c1cn(-c2ccccc2)nc1-c1ccccc1,95% (inactive)
14,Cc1cc2c(cc1S(=O)(=O)NCc1ccc(N(C)C)cc1)OCC(=O)N2,80% (inactive)
15,COc1cc(CN2CCN(S(=O)(=O)c3ccccc3)CC2)cc(OC)c1O,57% (inactive)
16,CCN1CC=C2C(C#N)=C(N)C(C#N)(C#N)C(C)C2C1 (stereo not drawn),80% (inactive)
17,CC(C)c1ccc(NC(=O)Cn2cc(S(=O)(=O)Cc3cccc(Cl)c3)c3ccccc32)cc1,76% (inactive)
18,Cc1ccc2cc3cc(C(=O)N4CCN(c5ccc(Cl)cc5)CC4)oc3nc2c1,85% (inactive)
19,Cc1cc(=O)[nH]c(Nc2nc3ccccc3[nH]2)n1,71% (inactive)
20,Cc1nn(-c2ccccc2)c2sc(C(=O)Nc3cccc(Br)c3)cc12,30% (active)
21,O=C(NC1CCCCC1)c1ccc(S(=O)(=O)N2CCCC2)cc1,79% (inactive)
22,COc1ccc(C(C(=O)NCc2cccs2)N(Cc2ccco2)C(=O)Cn2nnc(-c3cccs3)n2)cc1 (stereo not drawn),93% (inactive)

row,Compound,survival
1,Cc1cccc(C)c1NC(=O)C1CCN(S(=O)(=O)c2cccc3nsnc23)CC1,89% (inactive)
2,Oc1cccc(Nc2cc(-c3ccccc3)ncn2)c1,63% (inactive)
3,O=C(COCc1cc(-c2ccco2)on1)Nc1cccc(Cl)c1Cl,32% (active)
4,CN(C)C(=O)c1c(N)no[n+]1[O-],56% (active)
5,CS(=O)(=O)c1ncc(N(Cc2ccccc2)Cc2ccco2)c(C(=O)Nc2cccc(C(F)(F)F)c2)n1,52% (inactive)
6,CCc1ccc(CNC(=O)Cn2nc(C)n3c(cc4cc(C)ccc43)c2=O)cc1,83% (inactive)
7,O=C(NCc1ccc(F)cc1)c1ccc2c(c1)N(Cc1ccc(F)cc1Cl)C(=O)CS2,57% (inactive)
8,CC1CCN(C(=O)Cn2c(=O)n(CCCCCC(=O)NCc3ccccc3Cl)c(=O)c3sccc32)CC1,69% (inactive)
9,CCOC(=O)C1CCCN(C(=O)c2ccc3c(c2)N(Cc2ccccc2)C(=O)c2ccccc2S3=O)C1 (stereo not drawn),120% (inactive)
10,CCCN(CCC)C(=O)CSc1c2c(nc3ccc(Cl)cc13)CCCC2,38% (active)
11,Cn1c(=O)c2c(-c3ccccc3)n3c(c2n(C)c1=O)C(c1ccco1)Nc1ccccc1-3 (stereo not drawn),77% (inactive)
12,Cc1cc(C(=O)Nc2ccc(C(C)C)cc2)c2c(C)nn(-c3ccccc3)c2n1,73% (inactive)
13,O=C(CSc1nccn1C1CCCC1)Nc1ccc(C(F)(F)F)cc1,101% (inactive)
14,O=C(NCCC1=CCCCC1)C1CC(O)CN1C(=O)Nc1ccccc1 (stereo not drawn),87% (inactive)
15,Cc1ccc(-n2ncc(C(=O)N3CCN(c4ccccn4)CC3)c2C2CCN(C(=O)OC(C)(C)C)CC2)cc1,81% (inactive)
16,CCCCNC(=O)c1nn(-c2ccc(CC)cc2)nc1CO,41% (active)
17,CCOC(=O)c1ccc(NC(=O)Cn2cc(C(=O)C3CC3)c3ccccc32)cc1,68% (inactive)
18,Cc1nn(-c2ccccc2)c2sc(C(=O)Nc3ccc(Br)cc3)cc12,26% (active)
19,Cc1ccn2c(c1)nc(=O)c1cc(S(=O)(=O)N3CCC(C)CC3)c(Cl)cc12,87% (inactive)
20,Cc1ccc(OCC(=O)Nc2nc(-c3ccc(Br)cc3)ns2)cc1,72% (inactive)
21,CC(=O)c1ccc(NC(=O)c2cccc(NC(=O)N3CCSc4ncccc43)c2)cc1,79% (inactive)
22,CC(=O)Nc1ccccc1-c1nc2ccccc2n(C(C)C(=O)Nc2cccc(C)c2C)c1=O (stereo not drawn),100% (inactive)

# Reference: PubChem BioAssay AID463173 (ICCB-Longwood Screening Facility, Harvard Medical School, 2010)
